Values joined by “and” are separate entries in the source; they are usually repeats but may differ in a detail not shown here. Identical values can stand only once.
Test system: H9c2
Assay: protection of cardiomyocytes from stress damage, SAR follow-up, cell-based, panel, H9c2 and HL-1, ATP luminescence, set 2 (AID 651871);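 note: cells exposed to stressor for 2 h before ATP readout; reference of the scale not given here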
Conditions: H9c2/HL-1 cardiomyocytes, 2-deoxyglucose stress, with 2-deoxyglucose; run 12, at 79 µM (top of the series)

| SMILES | activity (protection/inhibition) |
| --- | --- |
| CCOC(=O)c1cccc(NC(=O)CNC(=O)c2cc(-c3cc(OC)c(OC)c(OC)c3)nc3ccccc23)c1 | 86.3% |
| COc1ccc2c(c1OC)C(=O)N1c3ccccc3C(=O)N(Cc3cccc(Cl)c3Cl)C21 (stereo not drawn) | 79.7% and 81.4% and -3.37% |
| COc1ccc2nc(-c3cc(OC)c(OC)c(OC)c3)cc(C(=O)NCC(=O)Nc3ccc(C(C)=O)cc3)c2c1 | 79.9% |

— PubChem BioAssay AID651871 (Sanford-Burnham Center for Chemical Genomics, 2012)
